Hit rate of the full screen: of about 48,000 compounds, about 13,000 (27%) showed an effect of 50% or more. This is one part of the list.
The compounds below were run on Wolbachia pipientis (assay: Anti-Wolbachia Cell-Based Screen). Settings: 5 µM.
Format: functional
Set-up: scale not given: in the data most compounds retested in dose-response had high values

Structure (SMILES) | Percent Effect
Cn1nccc1-c1ccc2nc(C3CCNCC3)nn2c1 | 98.45%
CC1=N[C@@]2(CC[C@@H]3CN(Cc4cccc(Cl)c4)C[C@@H]32)C(=O)N1CC1CC1.O=C(O)C(F)(F)F | 106.8%
C=C(C)COc1ccccc1CNC(CC)c1ccnn1C (stereo not given) | -26.14%
Cc1ccc(NC2CCN(C(=O)c3cc(C(N)=O)cs3)CC2)nn1 | 7.568%
Cc1cc(N2CCC3(CCC(=O)N(CC4CC4)C3)CC2)nc(N)n1 | -10.67%
Brc1ccc2[nH]c3c(c2c1)CCCC3c1nn[nH]n1 (stereo not given) | 153.1%
CC(C)OCc1ccccc1CNC(=O)C(C)(C)C | 99.75%
COc1cccc2c1OCC(CNc1ccc(C)nn1)C2 (stereo not given) | -0.7094%
O=C(NCc1ccnc(O)c1)NCC1CCCC1 | -3.505%
CCOCCN1CCN(Cc2nnc(C3CC3)o2)CC1C (stereo not given) | -16.34%
Cc1cccc(C)c1OC1CN(Cc2cnc(-c3ccco3)nc2)C1 | -6.327%
CNC(=O)C(C)(C)CNC(=O)Nc1ccc(C)cn1 | -9.639%
Cc1n[nH]cc1CNC(C(=O)N1CCCCC1)c1ccccc1 (stereo not given) | 2.279%
CCN1CCN(C2CCN(CCOc3ccc(F)cc3)CC2)C1=O | 105.5%
Cc1cccc(CN2CCN(c3ncnc4[nH]cnc34)CC2CCO)n1 (stereo not given) | 8.055%
O=C1CC2(CCN(c3nccc(-c4cc(C(=O)O)ccn4)n3)CC2)CN1 | 4.533%
O=C1NC[C@@]2(C(=O)O)CN(Cc3ccc(Oc4ccccc4)cc3)C[C@@H]12 | 22.58%
CCN(CC)Cc1cc(=O)n2c(n1)CN(S(=O)(=O)C1CC1)CCC2.O=C(O)C(F)(F)F | 115.6%
Cc1cc(C)c(C(=O)N2CCC3(CCCN(CC(C)(C)C)C3)C2)[nH]1 (stereo not given) | -1%
O=C(NCC1OCCc2cn(CC3CCOCC3)nc21)c1ccncc1.O=C(O)C(F)(F)F (stereo not given) | -2.103%
OC(CN1CCN(c2ncccn2)CC1)c1cccc(F)c1 (stereo not given) | -12.81%
Cc1ccc(S(=O)(=O)N2CC[C@@H](O)C2)c(F)c1 | -13.3%
O=C(c1ccsc1)N1C[C@@H]2CCN(C(=O)c3cccc(F)c3)[C@@H]2C1 | -29.62%
CCc1ncc2c(n1)CN(CC(=O)Nc1nnc(C)s1)CC2 | -0.5205%
CN(C)Cc1nc2c(o1)CN(S(=O)(=O)c1cccs1)C2.O=C(O)C(F)(F)F | 113.1%

Structure (SMILES) | Percent Effect
COc1ccccc1CN1C(=O)O[C@@H]2CN(c3nc(C)cnc3C)C[C@@H]21 | -4.864%
CNC(=O)c1ccccc1-c1ccc(S(C)(=O)=O)cc1 | 101.9%
Cl.Cn1ccnc1CNC(=O)c1cnc(C2CCNCC2)cn1 | 74.03%
CC1(C)[C@H]2CC=C(CN3CCCn4nc(CNS(C)(=O)=O)cc4C3)[C@@H]1C2 | -5.008%
CC(=O)N1CCCC(C(=O)N2Cc3nc(C)n(C)c(=O)c3C2)C1 (stereo not given) | 7.499%
O=C(Nc1cc(-c2ccncc2)no1)C1CCCCC1 | -8.136%
CN(CCc1ccccc1)Cc1cnc(C2(C)CCCCO2)nc1 (stereo not given) | 153.2%
Cc1cc(C)n(CCN2CCOC(CNc3cccnn3)C2)n1 (stereo not given) | 103.1%
CN(CCCc1ccccc1)Cc1nc2c(cnn2C)c(=O)[nH]1 | -1.148%
CC(=O)Nc1nc(C(=O)Nc2ccc(N3CCCCC3)nc2)cs1 | 7.498%
Cc1c(C2CCOC(C)(C)C2)nc(N)c(C#N)c1-c1ccc(O)cc1 (stereo not given) | 105.2%
O=C1NCCCCC1NC(=O)C1(c2ccc3c(c2)OCCO3)CCCC1 (stereo not given) | -1.756%
CC(C)C1CN(Cc2nccn2C)CCC(=O)N1CC1CC1 (stereo not given) | -0.2084%
Cc1cnn(CC2CCCN2C(=O)c2cc(O)nc3ccccc23)c1 (stereo not given) | 145.5%
CCN1CC[C@@]2(C(=O)N3CCCC3)CCN(S(C)(=O)=O)CC[C@@H]12.O=C(O)C(F)(F)F | -22.27%
CNc1cc(C)nc(NC2CCCN(C3Cc4ccccc4C3)C2)n1 (stereo not given) | 9.514%
CS(=O)(=O)N1CCOCC2(CCN(Cc3ccoc3)CC2)C1.O=C(O)C(F)(F)F | 115.7%
CCN(CC)C(=O)CCNC(=O)c1ccccc1N1CCOCC1 | -16.45%
O=C(CCCn1cncn1)N1CCC2(CC1)[C@H](O)C[C@@H]2OCCO | -4.804%
Cc1noc(C)c1CNC(=O)N1CCN(Cc2cscn2)CC1 | -4.059%
O=C(NCC1(N2CCOCC2)CCSC1)Nc1ccncc1 (stereo not given) | -3.46%
CCC(=O)N1CCc2[nH]cnc2C12CCN(C(=O)CCS(C)(=O)=O)CC2 | -8.696%
CNS(=O)(=O)c1ccc(C(=O)N2CCCC2Cc2ccccc2)o1 (stereo not given) | 9.44%
Cc1cc(CN2CCC(C(=O)O)(n3ccc(-c4ccco4)n3)CC2)on1 | 185.7%
O=C(O)C(F)(F)F.O=C1CCC2(CCN(c3ncc(F)cn3)CC2)N1Cc1ccncc1 | -48.93%

Structure (SMILES) | Percent Effect
O=C(O)C(F)(F)F.O=C([C@H]1CC[C@@H]2[C@@H](CCN2Cc2ccc(F)cc2)O1)N1CCCO1 | -3.999%
COCC1c2c(cnn2CC2CCOCC2)CCN1Cc1ccoc1.O=C(O)C(F)(F)F.O=C(O)C(F)(F)F (stereo not given) | -3.551%
CN(C)S(=O)(=O)NCc1cccnc1Oc1ccc(F)cc1F | 1.253%
CCOc1ccc(N(C)Cc2nnc(C)o2)cc1 | 3.578%
Cc1nc(CN2C(=O)C[C@@H]3[C@@H]2CCN3Cc2cnn(C)c2)cs1 | 96.83%
CN1CC(C(=O)NCCc2ccc(Br)cc2F)CC1=O (stereo not given) | 108.1%
CC(C)[C@@H]1CN(CCCOc2ccc(F)cc2)C[C@H]1NS(C)(=O)=O | 10.36%
Cc1ncc(CN2CCC(CNS(=O)(=O)C3CC3)C2)cn1 (stereo not given) | -9.849%
CCc1nc(C2CCCN2C(=O)c2ccc3c(c2)nc(C)n3C)no1 (stereo not given) | 0.7608%
CNc1cccc(CC2COCCN(C(=O)c3cccnc3)C2)n1 (stereo not given) | 118.9%
FC(F)(F)c1nc(NC2CCCC2)c2ccccc2n1 | 1.763%
COCCCN1C(=O)CC[C@H]2CN(c3nc4ccccc4s3)CC[C@H]21 | -8.201%
O=C(Cc1cccnc1)N1CCC2(CC1)CCN(C1CCOCC1)CC2.O=C(O)C(F)(F)F.O=C(O)C(F)(F)F | 1.334%
Cn1ccnc1CN1CCN(CC(=O)NCC(F)(F)F)CC1 | 1.598%
O=c1n(CCSCc2ccccc2Br)nc2ccccn12 | -15.86%
CN(Cc1nc(C2CC2)no1)C(=O)c1cccc(CC2CCNCC2)c1 | -25.8%
Cn1ccnc1CN(CCO)Cc1ccc(C(F)(F)F)cc1 | -12.47%
CC(C)CN1CCN(Cc2nc3c(s2)CCCC3)[C@H]2CS(=O)(=O)C[C@H]21 | -7.173%
Cc1nc2ccccn2c1CN1C[C@@H](CN(C)C)[C@@H](CO)C1 | -2.196%
CCc1nccn1CC(=O)N1CCN(C2CCc3ccccc3C2)CC1 (stereo not given) | -21%
Cc1cc(C(C)C(=O)N2CCCN(Cc3cscn3)CC2)c(C)o1 (stereo not given) | -21.53%
CC1=C[C@@H](CN2CCCC2)[C@H](C(C)C)C[C@H]1Cc1nnc(C)o1 | -4.134%
CSc1ccc2cc(CN(C)CCc3cn[nH]c3)c(=O)[nH]c2c1 | 4.017%
COc1ncccc1NC(=O)C1CCN(S(C)(=O)=O)CC1 | 9.079%
NC(=O)NCCC(=O)N1CCC(c2cc(-c3ccccc3Cl)n[nH]2)CC1 | -13.9%

Structure (SMILES) | Percent Effect
Cn1cc(S(=O)(=O)N2CCCC(Cn3cncn3)C2)cn1 (stereo not given) | 7.015%
Cn1nc(COCC2CC2)c2c1CCN(Cc1cccs1)C2.O=C(O)C(F)(F)F | 99.16%
COc1ccc(CN2CCCC2Cn2nc(C)nc2C)cc1F (stereo not given) | -0.5946%
CN1CC(C(=O)NCCc2ccn(-c3ccc(F)cc3)n2)CC1=O (stereo not given) | -45.08%
Cc1c(-c2n[nH]c3c2CN(CC2CCOC2)CC3)cccc1C(F)(F)F (stereo not given) | -2.371%
Cc1ccc(CCNC(=O)NCc2cccc(OC(F)F)c2)cn1 | -2.718%
Cn1ccnc1CN1CCC2(CC1)CN(CC1CC1)C(=O)CO2 | -0.08379%
CCCn1[nH]cc/c1=N\C(=O)CN1CCc2cnc(CC)nc2C1 | 1.642%
CC(=O)N1CCC(C(=O)Nc2nnc(C(F)(F)F)[nH]2)CC1 | -2.768%
Cn1c(C(=O)N2CCC(C(=O)N3CCCC3)CC2)c(Cl)c2ccccc21 | 1.615%
O=C(c1ccnnc1)N1C[C@@H](OCC2CCOCC2)[C@H]2OCCC[C@H]21 | -2.354%
O=C1CCNc2ncc(-c3ccc(Cl)cc3)cc2CN1C1CC1 | 113.7%
COc1nccnc1-c1cc(NC2CCNCC2)nc2[nH]ccc12 | -9.475%
CN1CCN(C(=O)C2CC=CC2)c2ccccc21 | -33.89%
CC(C)NC(=O)c1ccc(NC(=O)NC(C)c2ccccn2)cc1 (stereo not given) | -7.886%
OC(CNc1cncc(OCc2ccccc2)n1)c1ccco1 (stereo not given) | 3.469%
CCCn1[nH]cc/c1=N\C(=O)CN1CCCC1Cn1cc(C)cn1 (stereo not given) | -13.34%
Cc1ccc(-n2cnc(Cl)c2CO)cc1 | 81.89%
CCN(CC)CC1CN(Cc2ccc(C)s2)Cc2nccn2C1.O=C(O)C(F)(F)F.O=C(O)C(F)(F)F (stereo not given) | -7.962%
CSc1ccccc1C(=O)Nc1ccc(OC2CCN(C)CC2)cc1 | 4.435%
Cc1nn(C)c(C)c1CCC(=O)N(C)Cc1ccc2nsnc2c1 | 27.84%
CN1CCc2onc(Cn3cccc3)c2C1.O=C(O)C(F)(F)F | -7.222%
CC(Cn1cccn1)NCc1nc(-c2cccc(Cl)c2)no1 (stereo not given) | -1.118%
CCOc1nnc(CN(CC)CC(=O)NC(C)(C)C)s1 | 93.91%
CCS(=O)(=O)N1CC(=O)N(CCOc2ccccc2)CC(O)C1 (stereo not given) | 118.2%

— ChEMBL document CHEMBL3988442, “University of Dundee, Small-Polar-MMV Screening Library” (2021)
